Our source for the Potency and outcome values is PubChem BioAssay (Tox21).

Assay [1] in a line: qHTS assay to identify small molecule antagonists of the thyroid receptor (TR) signaling pathway - cell viability counter screen (AID 743064). Further: nearly all actives have a fitted effect of over 50% in size. In outline:
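In rat pituitary GH3.TRE-Luc reporter cells co-exposed to compound and 1 nM T3 for 23.5 h, cytotoxicity was assessed with CellTiter-Fluor in the same wells, read by fluorescence.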
A general note: qHTS replaces the single test concentration by a dilution series.

Assay [2] is described as follows: qHTS assay to identify small molecule antagonists of the thyroid receptor (TR) signaling pathway (AID 743065). Further: series mostly up to about 70 µM; nearly all actives have a fitted effect of over 55% in size. The essentials: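 GH3.TRE-Luc rat pituitary cells (two TREs driving luciferase) were dosed with compound, then stimulated with 1 nM T3 (final) for 23.5 h at 37 C. ONE-Glo luminescence was the read-out, with CellTiter-Fluor fluorescence as the cytotoxicity counter-screen.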

Assay [3] concerns thyroid hormone receptor (rat, GH3 cells). In words: qHTS assay to identify small molecule agonists of the thyroid receptor (TR) signaling pathway (AID 743066; calls by dose curve).
The target of assay [4] is Estrogen receptor (Homo sapiens) (UniProt P03372). In words: qHTS assay to identify small molecule antagonists of the estrogen receptor alpha (ER-alpha) signaling pathway (AID 743069; active means well fitted curve in the direction sought with a large enough effect in the signal ratio in the repeat runs, not every such curve was filed as active; the % refers to the signal ratio). The essentials:
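In this cell-based reporter format, GripTite HEK293 cells harbouring ER-alpha-UAS-bla were grown overnight with 2% charcoal-stripped FBS, dosed with DMSO-dissolved compounds, then challenged with 17beta-estradiol. After 18 hr at 37C, beta-lactamase activity was detected by FRET fluorescence.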

Assay [5] can be described thus: qHTS assay to identify small molecule antagonists of the estrogen receptor alpha (ER-alpha) signaling pathway - cell viability counter screen (AID 743074; calls by dose curve; further: nearly all actives have a fitted effect of over 45% in size).
Assay [6] concerns the target Estrogen receptor (Homo sapiens) (UniProt P03372). Nature of the assay: qHTS assay to identify small molecule agonists of the estrogen receptor alpha (ER-alpha) signaling pathway (AID 743075; calls by dose curve; further: potency means the concentration at half of the fitted maximal effect).
For assay [7] the target is unchanged. In words: qHTS assay to identify small molecule agonists of the estrogen receptor alpha (ER-alpha) signaling pathway using the BG1 cell line (AID 743079). Further: nearly all actives have a fitted effect of over 20% in size. Further: potency means the concentration at half of the fitted maximal effect.
Assay [8] is described as follows: qHTS assay to identify small molecule antagonists of the estrogen receptor alpha (ER-alpha) signaling pathway using the BG1 cell line (AID 743080; calls by dose curve;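 further: BG1 cells stimulated with 17beta-estradiol alongside compound; series mostly up to about 70 µM; nearly all actives have a fitted effect of over 25% in size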). In outline: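 BG1-Luc-4E2 cells (endogenous full-length ER-alpha, 4xERE luciferase) hormone-starved 5 days in charcoal-stripped FBS, plated 4,000/well for 24 h, then compound plus 17beta-estradiol for 21.5 h at 37 C; ONE-Glo luminescence read.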

Assay [9] in a line: qHTS assay to identify small molecule antagonists of the estrogen receptor alpha (ER-alpha) signaling pathway using the BG1 cell line - cell viability counter screen (AID 743081).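 Further: compound given together with 17beta-estradiol as the ER stimulus; nearly all actives have a fitted effect of over 45% in size.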 Further: potency means the concentration at half of the fitted maximal effect.
The next assay addresses Aromatase (Homo sapiens) (UniProt P11511). Nature of the assay: qHTS assay to identify aromatase inhibitors (AID 743083). Further: nearly all actives have a fitted effect of over 55% in size. Further: potency means the concentration at half of the fitted maximal effect.
The nature of assay [10]: qHTS assay to identify aromatase inhibitors - cell viability counter screen (AID 743084).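 Further: cells stimulated with testosterone during compound exposure; nearly all actives have a fitted effect of over 55% in size.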
Assay [11] can be described thus: qHTS assay to identify small molecule that activate the aryl hydrocarbon receptor (AhR) signaling pathway - cell viability counter screen (AID 743086). Further: nearly all actives have a fitted effect of over 45% in size. Further: potency means the concentration at half of the fitted maximal effect. The essentials:
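HepG2-AhR-luc (HG2L7.5c1) cells, 4000/well, treated 24 h at 37 C with compound; viability measured as CellTiter-Fluor fluorescence after 30 min in the same wells as the luciferase read.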

In assay [12] the target is Peroxisome proliferator-activated receptor gamma (Homo sapiens) (UniProt P37231). Nature of the assay: qHTS assay to identify small molecule agonists of the peroxisome proliferator-activated receptor gamma (PPARg) signaling pathway (AID 743094; active means well fitted activation curve with a large enough effect in the signal ratio in the repeat runs, not every such curve was filed as active; the % refers to the signal ratio). The essentials: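 Cell-based bla reporter, HEK293H background, PPARg-driven UAS. Pre-incubation 5 h, 37C, 5% CO2. Compound 17 h, 37C. Substrate 1 h RT; fluorescence.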

The nature of assay [13]: qHTS assay to identify small molecule antagonists of the peroxisome proliferator-activated receptor gamma (PPARg) signaling pathway - cell viability counter screen (AID 743194). Further: nearly all actives have a fitted effect of over 55% in size. In outline: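 Cytotoxicity counter screen in PPARg-bla HEK293H cells, same wells as reporter assay. Compounds plus 50 nM rosiglitazone (final) for 17 h at 37 C, then viability read by CellTiter-Glo luminescence.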

A short description of assay [14]: qHTS assay for small molecule agonists of the antioxidant response element (ARE) signaling pathway (AID 743202; active means well fitted activation curve with a large enough effect in the signal ratio in the repeat runs, not every such curve was filed as active; the % refers to the signal ratio; further: potency means the concentration at half of the fitted maximal effect). The essentials:
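HepG2 ARE-bla cells; 16 h treatment at 37 C; FRET-based beta-lactamase fluorescence read after 2 h substrate incubation at room temperature.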

Assay [15] in a line: qHTS assay for small molecule agonists of the antioxidant response element (ARE) signaling pathway - cell viability counter screen (AID 743203; calls by dose curve; further: nearly all actives have a fitted effect of over 55% in size; further: potency means the concentration at half of the fitted maximal effect). The essentials:
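Measured in the same wells as the beta-lactamase ARE reporter, this read-out is CellTiter-Glo luminescence from HepG2 ARE-bla cells given compounds for 16 hrs.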

A short description of assay [16]: qHTS assay for small molecule activators of the heat shock response signaling pathway - cell viability counter screen (AID 743209). Further: nearly all actives have a fitted effect of over 50% in size. The essentials:
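Same-well multiplex: after 2.5 h room-temperature incubation with LiveBLAzer B/G substrate and fluorescence reading, CellTiter-Glo reagent was added to HSE-bla HeLa cells that had received compound for 5 h at 37 C; luminescence read after 30 min.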

Assay [17] is described as follows: qHTS assay for small molecule activators of the heat shock response signaling pathway (AID 743210; active means well fitted activation curve with a large enough effect in the signal ratio in the repeat runs, with a control signal flat, not every such curve was filed as active; the % refers to the signal ratio;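 further: HeLa cells with beta-lactamase reporter driven by heat shock elements; series mostly up to about 63 µM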). In outline:
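Following overnight attachment, HSE-bla HeLa cells received test compounds for 5 h at 37 C; beta-lactamase activity was then detected via FRET substrate fluorescence.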

Assay [18] deals with Peroxisome proliferator-activated receptor gamma (Homo sapiens) (UniProt P37231). Nature of the assay: qHTS assay to identify small molecule antagonists of the peroxisome proliferator-activated receptor gamma (PPARg) signaling pathway (AID 743191; calls by dose curve; further: series mostly up to about 63 µM; nearly all actives have a fitted effect of over 30% in size). In outline:
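GeneBLAzer PPARg UAS-bla HEK293H cells, 5 h post-plating, exposed to compounds 17 h at 37C. LiveBLAzer B/G FRET substrate added for 1 h at room temperature; beta-lactamase reporter read by fluorescence intensity.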

The target in assay [19] is Aryl hydrocarbon receptor (Homo sapiens) (UniProt P35869). In words: qHTS assay to identify small molecule that activate the aryl hydrocarbon receptor (AhR) signaling pathway (AID 743085). Further: nearly all actives have a fitted effect of over 15% in size. Further: potency means the concentration at half of the fitted maximal effect.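 On activation: HG2L7.5c1 human HepG2 liver cells with stably integrated DRE-driven firefly reporter; series mostly up to about 70 µM.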 The essentials: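 AhR agonist activity is inferred from enhanced light output of a DRE-controlled firefly luciferase reporter in HepG2 cells, measured with ONE-Glo following 24 h treatment at 37C.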

Values joined by “and” are separate entries in the source; they are usually repeats but may differ in a detail not shown here. Identical values can stand only once. Records with an inconclusive call do not appear. More than one record can exist for a structure, and the calls need not agree. Active and inactive are the calls of the source. Unless noted, the call rests on the fitted dose curve; in most records, active means well fitted curve in the direction sought with a large enough effect in the repeat runs; inconclusive means weak or mixed curves; inactive means no such curve, though single readings can be large; an effect the other way counts as inactive or inconclusive.

Aryl hydrocarbon receptor (Homo sapiens), sequence (P35869 whole entry, looked up): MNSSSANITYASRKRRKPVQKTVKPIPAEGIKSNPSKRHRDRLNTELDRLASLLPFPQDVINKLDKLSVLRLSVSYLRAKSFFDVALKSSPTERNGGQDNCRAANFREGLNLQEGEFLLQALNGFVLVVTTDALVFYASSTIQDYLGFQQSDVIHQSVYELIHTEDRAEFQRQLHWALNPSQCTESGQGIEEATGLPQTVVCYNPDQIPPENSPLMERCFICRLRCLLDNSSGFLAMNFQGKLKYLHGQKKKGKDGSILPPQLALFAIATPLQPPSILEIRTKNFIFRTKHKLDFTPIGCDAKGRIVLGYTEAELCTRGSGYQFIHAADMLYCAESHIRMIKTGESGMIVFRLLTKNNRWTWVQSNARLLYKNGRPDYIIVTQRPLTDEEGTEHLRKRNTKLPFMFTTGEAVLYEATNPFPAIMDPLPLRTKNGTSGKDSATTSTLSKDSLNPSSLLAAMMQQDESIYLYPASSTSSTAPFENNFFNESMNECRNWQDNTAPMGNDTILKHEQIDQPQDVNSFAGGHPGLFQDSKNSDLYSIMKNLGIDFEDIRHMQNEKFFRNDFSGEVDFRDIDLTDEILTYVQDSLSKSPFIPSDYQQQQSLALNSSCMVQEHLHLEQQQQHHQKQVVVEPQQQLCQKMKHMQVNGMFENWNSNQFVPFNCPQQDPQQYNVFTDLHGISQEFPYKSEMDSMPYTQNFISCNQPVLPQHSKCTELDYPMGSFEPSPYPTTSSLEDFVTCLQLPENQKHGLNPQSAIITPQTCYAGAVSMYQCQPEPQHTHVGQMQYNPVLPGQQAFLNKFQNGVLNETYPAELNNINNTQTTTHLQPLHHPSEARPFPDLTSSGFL
Estrogen receptor (Homo sapiens), sequence (P03372 whole entry, looked up): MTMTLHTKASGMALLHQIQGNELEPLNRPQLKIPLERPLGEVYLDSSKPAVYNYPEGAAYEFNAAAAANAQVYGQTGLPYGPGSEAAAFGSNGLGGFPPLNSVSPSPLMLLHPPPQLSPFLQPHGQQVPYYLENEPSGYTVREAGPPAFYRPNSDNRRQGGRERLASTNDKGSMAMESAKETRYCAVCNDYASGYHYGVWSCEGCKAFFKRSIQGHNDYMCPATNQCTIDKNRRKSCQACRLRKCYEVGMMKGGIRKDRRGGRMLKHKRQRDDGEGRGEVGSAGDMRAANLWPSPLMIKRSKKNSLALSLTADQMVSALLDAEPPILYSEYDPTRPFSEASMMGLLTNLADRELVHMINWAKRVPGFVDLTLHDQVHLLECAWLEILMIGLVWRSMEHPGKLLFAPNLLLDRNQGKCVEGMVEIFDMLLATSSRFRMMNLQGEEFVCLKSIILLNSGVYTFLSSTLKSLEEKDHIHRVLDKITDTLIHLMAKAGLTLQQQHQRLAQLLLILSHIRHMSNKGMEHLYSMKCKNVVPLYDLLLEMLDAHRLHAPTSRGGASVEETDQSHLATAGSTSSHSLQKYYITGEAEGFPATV
Peroxisome proliferator-activated receptor gamma (Homo sapiens), sequence (P37231 whole entry, looked up): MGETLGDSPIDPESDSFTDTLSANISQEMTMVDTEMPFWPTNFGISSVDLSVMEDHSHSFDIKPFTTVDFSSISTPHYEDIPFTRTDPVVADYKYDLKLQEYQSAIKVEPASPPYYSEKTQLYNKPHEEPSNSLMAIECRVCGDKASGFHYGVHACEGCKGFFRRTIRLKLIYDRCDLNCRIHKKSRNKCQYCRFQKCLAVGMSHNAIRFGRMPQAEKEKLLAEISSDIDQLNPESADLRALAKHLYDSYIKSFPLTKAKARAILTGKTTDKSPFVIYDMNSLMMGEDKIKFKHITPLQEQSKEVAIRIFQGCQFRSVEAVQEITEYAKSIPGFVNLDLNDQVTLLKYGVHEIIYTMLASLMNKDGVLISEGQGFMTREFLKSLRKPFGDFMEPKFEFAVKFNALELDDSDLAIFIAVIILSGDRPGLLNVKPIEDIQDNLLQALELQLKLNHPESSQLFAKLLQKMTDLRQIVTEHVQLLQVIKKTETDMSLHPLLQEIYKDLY
Aromatase (Homo sapiens), sequence (P11511 whole entry, looked up): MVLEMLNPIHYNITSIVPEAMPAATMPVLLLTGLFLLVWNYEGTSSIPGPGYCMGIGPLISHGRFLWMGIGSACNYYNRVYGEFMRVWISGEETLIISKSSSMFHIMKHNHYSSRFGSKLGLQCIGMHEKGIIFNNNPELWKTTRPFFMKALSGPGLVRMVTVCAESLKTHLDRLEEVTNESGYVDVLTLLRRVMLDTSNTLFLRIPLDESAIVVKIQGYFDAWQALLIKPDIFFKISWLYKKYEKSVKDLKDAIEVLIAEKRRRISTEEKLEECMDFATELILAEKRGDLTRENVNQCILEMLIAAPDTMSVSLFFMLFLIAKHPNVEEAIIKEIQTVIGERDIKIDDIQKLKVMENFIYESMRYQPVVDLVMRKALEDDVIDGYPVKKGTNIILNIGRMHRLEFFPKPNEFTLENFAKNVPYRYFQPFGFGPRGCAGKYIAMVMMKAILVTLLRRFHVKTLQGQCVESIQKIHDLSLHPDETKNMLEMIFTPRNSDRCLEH

For the compound `CC(=O)/C=C/C1=C(C)CCCC1(C)C`, the Potency entry in assay [1], in assay [2], in assay [4], in assay [6], in assay [7] and in assay [8] was “inactive” in each case. For the same compound, the Potency entry (in assay [9]; with Aromatase (Homo sapiens); in assay [10]; in [11]; in assay [12]; in assay [13]) was “inactive” each time. For the same compound, the Potency entry in assay [14] and in assay [15] was “inactive” in each case. For the same compound, the outcome in [3], in [5], in [16] and in assay [17] was inactive.

As to `CCCCOCCOCCOC(C)=O`, the Potency entry in [1], in assay [2], in assay [4], in [6], in assay [7] and in [8] was “inactive” throughout. For the same compound, the Potency entry (in assay [9]; with Aromatase (Homo sapiens); in assay [10]; in assay [11]; in assay [12]; in assay [18]) was “inactive” in each case. Further, the Potency result in [13], in [14] and in [15] was “inactive” in each case. The compound was called inactive in assay [3], in [5], in [16] and in [17].

On to `C1CNCCN1`, for which the Potency result in [1], in assay [2], in [4], in [6], in [8] and in assay [9] was “inactive” throughout. Moreover, the Potency entry (with Aromatase (Homo sapiens); in assay [10]; in assay [11]; in assay [12]; in [18]; in [13]) was “inactive” in each case. Further, the Potency entry in [14] and in [15] was “inactive” in each case. For the same compound, the result in [3], in [5], in [16] and in assay [17] was inactive. For the same compound, in assay [7], the Potency result was “inactive and 68 µM (active)”.

Take `COc1ccccc1NC(=O)CC(C)=O`: the Potency entry in assay [1], in assay [2], in assay [4], in [6], in assay [7] and in assay [8] was “inactive” each time. Moreover, the Potency result (in assay [9]; in the assay with Aromatase (Homo sapiens); in [10]; in assay [11]; in assay [12]; in [13]) was “inactive” each time. The Potency result in [14] and in assay [15] was “inactive” throughout. Further, the compound was called inactive in assay [3], in [16] and in assay [17].

On to `NC(=O)N/N=C/c1ccc([N+](=O)[O-])o1`, for which the Potency result in [1], in [2], in assay [4], in assay [6], in assay [7] and in [8] was “inactive” throughout. Moreover, the Potency entry in [10], in assay [12] and in [13] was “inactive” throughout. Besides, the result in [3], in assay [5], in assay [16] and in assay [17] was inactive. Further, the Potency result in assay [9] is “inactive and 54.5 µM (active)”; with Aromatase (Homo sapiens), “inactive and 62.9 µM (active)”; in [11], “inactive and 62.9 µM [cytotoxic] (active)”; in assay [14], “inactive and 11.9 µM (active)”; in assay [15] it was “inactive and 54.5 µM (active)”.

For the compound `Cc1ccc(O)c(-n2nc3ccccc3n2)c1`, the Potency entry (in assay [1]; in assay [2]; in [4]; in assay [9]; with Aromatase (Homo sapiens); in assay [10]) was “inactive” each time. The Potency result in assay [11], in [12], in assay [18], in [13] and in assay [15] was “inactive” in each case. In addition, the result in [3], in assay [5], in [16] and in assay [17] was inactive. In addition, the Potency result in assay [6] was “inactive and 11 µM [activator] (active)”; in [7] it was 5.96 µM (active) and 17.1 µM (active) and 3.86 µM (active); in [19], 21.1 µM (active) and 60.6 µM (active) and 17.2 µM (active); in [14] it was 60.6 µM (active).

As for `CCCCCCCC(=O)OCC(O)CO` (stereo unspecified), the Potency entry (in assay [1]; in assay [2]; in assay [9]; with Aromatase (Homo sapiens); in assay [10]; in assay [19]) was “inactive” throughout. The Potency entry in [11], in assay [12], in assay [18], in [13], in [14] and in [15] was “inactive” each time. Also, the compound was classed as inactive in [3], in [5], in [16] and in assay [17].
